Here are results for 40 molecules from PubChem BioAssay (NCI).

SMILES strings stand for the structures. About 79,000 compounds went through this panel and 15% of them were active in at least one assay; those are over-represented in the sample as a whole. The source made the active and inactive calls. Rule as the data show it: active = growth inhibition above about 70%; inactive = the rest. Where a SMILES comes first, the peptide text is derived from it. [ ]: non-standard residue; d: D form. The star is where a group is joined. mTyr = N[CH](Cc1cccc(O)c1)C(=O)O; Cbz = O=C(OCc1ccccc1)*; OBn = c1ccc(CO*)cc1

One assay can be described thus: NCI Yeast Anticancer Drug Screen. Data for the mec2-1 strain (AID 157). Conditions: S. cerevisiae mec2-1 strain, at 50.0 µM, hits give high values. In a few lines: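 Using mec2-1 yeast: add compound, measure growth, express inhibition versus vehicle-treated cultures.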
As for `CC12CCC(c3sc(N)c(C#N)c31)C2(C)C` (stereo not given), the growth inhibition is 60.2% (inactive).

With `O=C1/C(=C/c2cccc(F)c2)CCCc2ccccc21`, the growth inhibition was 37.2% (inactive).

As to `CC(=O)N[C@H]1CC[C@H]2[C@@H]3CCC4=CC(=O)CC[C@]4(C)[C@H]3CC[C@]12C`, the growth inhibition is 94.5% (active).

Consider `C/C(=N/O)c1ccc2c(c1)C(=NO)c1cc(/C(C)=N/O)ccc1-2`, for which the growth inhibition was 94.7% (active).

For `Cc1cccc(N2C(c3ccccc3)c3ccc(C)cc3NS2=O)c1` (stereo not given), the growth inhibition is 98.8% (active).

`[Pt].c1ccc(P(CCP(CCP(c2ccccc2)c2ccccc2)CCP(c2ccccc2)c2ccccc2)c2ccccc2)cc1`: the growth inhibition was 84.2% (active).

Turning to `Cc1cc(I)ccc1NC(=S)Nc1ccccc1F`, the growth inhibition is 90.5% (active).

For `FC(F)(F)c1ccccc1NC(=S)SCc1ccc(Cl)cc1`, the growth inhibition was 97.2% (active).

As to `COC(=O)C1(C)CC2C(C)(CCC3(C)C4=CC=C5C(=CC(=O)C(O)=C5C)C4(C)CCC23C)CC1O` (stereo not given), the growth inhibition was 87.9% (active).

`CC1CCC(=NNC(N)=O)CC1` (stereo not given): the growth inhibition is -10.9% (inactive).

In the case of `CCOC(=O)C(NS(=O)(=O)c1ccccc1)(C(F)(F)F)P(=O)(OCC(C)C)OCC(C)C` (stereo not given), the growth inhibition is 96.1% (active).

Regarding `O=[N+]([O-])c1ccc(/C=N/NC2=CS(=O)(=O)C=C2)cc1`, the growth inhibition was 2.45% (inactive).

With `CC(C)c1ccc2c(c1)CCC1C(C)(CNC(=O)S)CCCC21C.[Zn+2]` (stereo not given), the growth inhibition was 46.8% (inactive).

Consider `Cc1ccc(N=Nc2sc(N)nc2C)cc1C`, for which the growth inhibition is 35.8% (inactive).

For `CC(C)(C)C1CCC2c3c([nH]c4ccccc34)C3C(=O)N(c4ccc(C(=O)O)cc4)C(=O)C3C2C1` (stereo not given), the growth inhibition is 99.2% (active).

`O=C(CBr)Nc1ccc(Cc2ccc(NC(=O)CBr)cc2)cc1`: the growth inhibition is 98.7% (active).

Take `O=c1[nH]c2c([N+](=O)[O-])cc(Cl)cc2nc1/C=C(\O)c1ccc(Cl)cc1`: the growth inhibition was 95.3% (active).

Consider `CCOC(=O)C1=C(N)N(S(=O)(=O)c2ccc(C)cc2)CCC(C(=O)OC)=C1`, for which the growth inhibition is 31.9% (inactive).

Regarding `CC(C)=CC(=O)OC(CCCc1ccccc1)c1ccc2c(c1)OCO2` (stereo not given), the growth inhibition was -13.2% (inactive).

With `OCCN(CCO)c1cc(/C=C/c2ccnc3ccccc23)nc2ccccc12`, the growth inhibition is 28.6% (inactive).

For `CCCCCCCCCCCC(=O)OCC1CO1` (stereo not given), the growth inhibition was -4.65% (inactive).

On to `CCCCCCCCCCCCCCCCCC1=NCCN1`, for which the growth inhibition is 99.3% (active).

With `CC(=O)OCC1OC(OC2C=C(O[Si](C)(C)C)C[C@H]3C(=O)C=CC(=O)[C@@H]23)C(OC(C)=O)C(OC(C)=O)C1OC(C)=O` (stereo not given in full), the growth inhibition was 59.2% (inactive).

`C[C@]12CC[C@H]3[C@@H](CCC4=CC(=O)CC[C@@]43C)[C@@H]1CC[C@@H]2C(=O)C=O`: the growth inhibition is 52.6% (inactive).

For the molecule `CCCCCC(O)C(C)CO` (stereo not given), the growth inhibition was -7.6% (inactive).

`CC(=O)Oc1ccc(-c2ccccc2)cc1Br`: the growth inhibition is 96.2% (active).

For `COC(=O)C(Cc1cccc(O)c1)NC(=O)C(CC(=O)OCc1ccccc1)NC(=O)OCc1ccccc1` (stereo not given) (Cbz-Asp(OBn)-[mTyr]-OMe; configuration not given here), the growth inhibition was 74.8% (active).

On to `CCC(CO)Nc1nc2cc(Br)ccc2c2ccc(Br)cc12` (stereo not given), for which the growth inhibition was 95.5% (active).

With `Cc1cc(Br)ccc1NC(=O)/C=C/C(=O)O`, the growth inhibition was 4.25% (inactive).

With `CCO/C=C1N=C(/C=C/c2ccccc2Cl)OC/1=O`, the growth inhibition is 45.4% (inactive).

On to `O=S(=O)(Nc1ccccc1C(F)(F)F)c1ccc(F)cc1`, for which the growth inhibition is 46.5% (inactive).

As for `N#CSCC(=O)c1ccc2ccccc2c1`, the growth inhibition was 92.1% (active).

Take `O=[N+]([O-])/C(Cl)=C(\Nc1ccccc1)C(Cl)=C(Cl)Cl`: the growth inhibition was 92.2% (active).

`C/C(=N/NC(=O)c1ccccc1S(N)(=O)=O)C(CN1CCCCC1)C(C1=C(O)C2C=CC=CC2OC1=O)c1ccccc1` (stereo not given): the growth inhibition is 91.4% (active).

Take `N#Cc1c([N+](=O)[O-])cc(C(F)(F)F)cc1[N+](=O)[O-]`: the growth inhibition was 99.6% (active).

For the molecule `CCCCCCCCCCCCO`, the growth inhibition was 42% (inactive).

As to `S=C(N/N=C/c1ccccn1)N1CC2CCC(CC2)C1`, the growth inhibition was 93.5% (active).

As for `ClC1(c2ccccc2)c2ccccc2-c2ccccc21`, the growth inhibition was 95.6% (active).

For `Cc1ccc(SCC#CC#CCS(=O)c2ccc(C)cc2)cc1` (stereo not given), the growth inhibition is 98.5% (active).

Consider `CCCCCCCOc1ccc(C=O)cc1OC`, for which the growth inhibition was 44% (inactive).

Another assay can be described thus: NCI Yeast Anticancer Drug Screen. Data for the sgs1 mgt1 strain (AID 161).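 Also: 0% = growth of cultures given vehicle only.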 Conditions: S. cerevisiae sgs1 mgt1 strain, at 5.0 µM (retest, dose inferred, filed as 0.5), hits give high values. In a few lines:
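Compounds are added to genetically altered yeast, and growth is compared with cultures given vehicle alone to give percent inhibition.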
Consider `CC12CCC(c3sc(N)c(C#N)c31)C2(C)C` (stereo not given), for which the growth inhibition was -13% (inactive).

For `O=C1/C(=C/c2cccc(F)c2)CCCc2ccccc21`, the growth inhibition was 13% (inactive).

Regarding `CC(=O)N[C@H]1CC[C@H]2[C@@H]3CCC4=CC(=O)CC[C@]4(C)[C@H]3CC[C@]12C`, the growth inhibition is 10% (inactive).

Turning to `C/C(=N/O)c1ccc2c(c1)C(=NO)c1cc(/C(C)=N/O)ccc1-2`, the growth inhibition is 10% (inactive).

On to `Cc1cccc(N2C(c3ccccc3)c3ccc(C)cc3NS2=O)c1` (stereo not given), for which the growth inhibition is 1% (inactive).

Take `[Pt].c1ccc(P(CCP(CCP(c2ccccc2)c2ccccc2)CCP(c2ccccc2)c2ccccc2)c2ccccc2)cc1`: the growth inhibition is 19% (inactive).

Take `Cc1cc(I)ccc1NC(=S)Nc1ccccc1F`: the growth inhibition is -3% (inactive).

Turning to `FC(F)(F)c1ccccc1NC(=S)SCc1ccc(Cl)cc1`, the growth inhibition is 1% (inactive).

For `COC(=O)C1(C)CC2C(C)(CCC3(C)C4=CC=C5C(=CC(=O)C(O)=C5C)C4(C)CCC23C)CC1O` (stereo not given), the growth inhibition is 48% (inactive).

For the molecule `CC1CCC(=NNC(N)=O)CC1` (stereo not given), the growth inhibition is -1% (inactive).

Take `CCOC(=O)C(NS(=O)(=O)c1ccccc1)(C(F)(F)F)P(=O)(OCC(C)C)OCC(C)C` (stereo not given): the growth inhibition was -7% (inactive).

As for `O=[N+]([O-])c1ccc(/C=N/NC2=CS(=O)(=O)C=C2)cc1`, the growth inhibition was -5% (inactive).

As for `CC(C)c1ccc2c(c1)CCC1C(C)(CNC(=O)S)CCCC21C.[Zn+2]` (stereo not given), the growth inhibition was 5% (inactive).

In the case of `Cc1ccc(N=Nc2sc(N)nc2C)cc1C`, the growth inhibition is -65% (inactive).

Consider `CC(C)(C)C1CCC2c3c([nH]c4ccccc34)C3C(=O)N(c4ccc(C(=O)O)cc4)C(=O)C3C2C1` (stereo not given), for which the growth inhibition is 99% (active).

For `O=C(CBr)Nc1ccc(Cc2ccc(NC(=O)CBr)cc2)cc1`, the growth inhibition was 35% (inactive).

For `O=c1[nH]c2c([N+](=O)[O-])cc(Cl)cc2nc1/C=C(\O)c1ccc(Cl)cc1`, the growth inhibition is -3% (inactive).

For the molecule `CCOC(=O)C1=C(N)N(S(=O)(=O)c2ccc(C)cc2)CCC(C(=O)OC)=C1`, the growth inhibition was 5% (inactive).

For `CC(C)=CC(=O)OC(CCCc1ccccc1)c1ccc2c(c1)OCO2` (stereo not given), the growth inhibition was -6% (inactive).

In the case of `OCCN(CCO)c1cc(/C=C/c2ccnc3ccccc23)nc2ccccc12`, the growth inhibition was 12% (inactive).

In the case of `CCCCCCCCCCCC(=O)OCC1CO1` (stereo not given), the growth inhibition was 6% (inactive).

As for `CCCCCCCCCCCCCCCCCC1=NCCN1`, the growth inhibition was 1% (inactive).

Regarding `CC(=O)OCC1OC(OC2C=C(O[Si](C)(C)C)C[C@H]3C(=O)C=CC(=O)[C@@H]23)C(OC(C)=O)C(OC(C)=O)C1OC(C)=O` (stereo not given in full), the growth inhibition is 2% (inactive).

Turning to `C[C@]12CC[C@H]3[C@@H](CCC4=CC(=O)CC[C@@]43C)[C@@H]1CC[C@@H]2C(=O)C=O`, the growth inhibition is 16% (inactive).

Regarding `CCCCCC(O)C(C)CO` (stereo not given), the growth inhibition is -2% (inactive).

Take `CC(=O)Oc1ccc(-c2ccccc2)cc1Br`: the growth inhibition is 6% (inactive).

As for `COC(=O)C(Cc1cccc(O)c1)NC(=O)C(CC(=O)OCc1ccccc1)NC(=O)OCc1ccccc1` (stereo not given) (Cbz-Asp(OBn)-[mTyr]-OMe; configuration not given here), the growth inhibition was 2% (inactive).

Consider `CCC(CO)Nc1nc2cc(Br)ccc2c2ccc(Br)cc12` (stereo not given), for which the growth inhibition was 62% (inactive).

`Cc1cc(Br)ccc1NC(=O)/C=C/C(=O)O`: the growth inhibition was -17% (inactive).

On to `CCO/C=C1N=C(/C=C/c2ccccc2Cl)OC/1=O`, for which the growth inhibition is 9% (inactive).

For `O=S(=O)(Nc1ccccc1C(F)(F)F)c1ccc(F)cc1`, the growth inhibition is -11% (inactive).

Consider `N#CSCC(=O)c1ccc2ccccc2c1`, for which the growth inhibition is 97% (active).

Turning to `O=[N+]([O-])/C(Cl)=C(\Nc1ccccc1)C(Cl)=C(Cl)Cl`, the growth inhibition is 73% (active).

For `C/C(=N/NC(=O)c1ccccc1S(N)(=O)=O)C(CN1CCCCC1)C(C1=C(O)C2C=CC=CC2OC1=O)c1ccccc1` (stereo not given), the growth inhibition is 19% (inactive).

Take `N#Cc1c([N+](=O)[O-])cc(C(F)(F)F)cc1[N+](=O)[O-]`: the growth inhibition is 68% (inactive).

In the case of `CCCCCCCCCCCCO`, the growth inhibition was -4% (inactive).

Take `S=C(N/N=C/c1ccccn1)N1CC2CCC(CC2)C1`: the growth inhibition is 98% (active).

Consider `ClC1(c2ccccc2)c2ccccc2-c2ccccc21`, for which the growth inhibition is -6% (inactive).

`Cc1ccc(SCC#CC#CCS(=O)c2ccc(C)cc2)cc1` (stereo not given): the growth inhibition was 100% (active).

Regarding `CCCCCCCOc1ccc(C=O)cc1OC`, the growth inhibition was 3% (inactive).
